# Screening data (PubChem)
# Compounds with a hit are over-represented: about 8.7% of the library has one in this group of screens.
# Sfp PPTase inh = qHTS Assay for Inhibitors of Bacillus subtilis Sfp phosphopantetheinyl transferase (PPTase); AID 1490, 2009; Potency, µM, inactives show largest response in the series, negative = inhibition, hits mostly inhibitors; 4'-phosphopantetheinyl transferase ffp (Bacillus subtilis), Q9F4F7; 310,000 tested, 3.5% active; Biochemical Sfp PPTase activity, qHTS;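 note: the enzyme is Sfp with the accession as filed and its product quenches rhodamine fluorescence; 0% = enzyme reaction without inhibitor and -100% = no enzyme wells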
#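 Fluorescence-quenching assay: 15 nM Sfp-PPTase preincubated 15 min at room temperature with compound, then 5 uM rhodamine-CoA and 12.5 uM BHQ-2-labelled YbbR peptide added. Fluorescence (ex 525/em 598 nm) read at start and after 30 min; difference gives rate.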
# ALOX12 inh = Primary qHTS assay for inhibitors of human arachidonate 12S-lipoxygenase (ALOX12): Round 2; Polyunsaturated fatty acid lipoxygenase ALOX12 (Homo sapiens), P18054; 580,000 tested, 1.1% active; purified 12hLO, xylenol orange hydroperoxide absorbance; Potency, µM (titrated, usually from 108 µM), for inactives: at the highest dose activity change, negative = inhibition, hits mostly inhibitors; AID 1671190, 2021; note: % is set by controls: 0 for no effect and ±100 for the full control effect
#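 Purified human 12hLO (150 nM final) in 25 mM Hepes, 0.01% Triton X-100, pH 7.0 was preincubated 15 min at room temperature with compound. Then 40 uM arachidonic acid was added, 30 min. Hydroperoxide was read by Fe-XO absorbance ratio 573/405 nm.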
# BAZ2B inh = qHTS Assay for Inhibitors of BAZ2B; Bromodomain adjacent to zinc finger domain protein 2B (Homo sapiens), Q9UIF8; AID 504333, 2011; AlphaScreen BAZ2B-H3K14Ac peptide displacement; Potency, µM (top dose mostly 114 µM), inactives show at the highest dose activity change, negative = inhibition, hits mostly inhibitors; 360,000 tested, 4.4% active; note: % is set by controls: 0 for no effect and ±100 for the full control effect; nearly all actives have a fitted effect of over 60% in size
#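 AlphaScreen displacement: compounds (up to 110uM) incubated 30 min at room temperature with a preformed 50 nM BAZ2B/50 nM biotinylated H3K14Ac peptide complex in PBS pH 7.4 with Tween-20. Donor and acceptor beads at 10 ug/mL final added, 20 min light-protected before reading.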
# JMJD2A Tudor inh = qHTS Assay for Inhibitors of JMJD2A-Tudor Domain. Lysine-specific demethylase 4A (Homo sapiens), O75164. AID 504339, 2011. Potency, µM (top dose mostly 114 µM), inactives show top-dose activity change, negative = inhibition, usual class: inhibitors. 390,000 tested, 4.4% active. AlphaScreen JMJD2A-Tudor / H3K4me3 peptide binding; note: % is set by controls: 0 for no effect and ±100 for the full control effect; nearly all actives have a fitted effect of over 50% in size
# G9a inh = qHTS Assay for Inhibitors of Histone Lysine Methyltransferase G9a | Histone-lysine N-methyltransferase EHMT2 (Homo sapiens), Q96KQ7 | G9a H3K9 monomethylation, AlphaScreen, 2 h | Potency, µM (series often up to 102 µM), without a hit: at the highest dose activity, negative = inhibition, actives largely listed as inhibitors | 350,000 tested, 8.8% active; note: % is set by controls: 0 for no effect and ±100 for the full control effect; nearly all actives have a fitted effect of over 75% in size
# Target sequence (Q96KQ7 913-1193 limits assumed): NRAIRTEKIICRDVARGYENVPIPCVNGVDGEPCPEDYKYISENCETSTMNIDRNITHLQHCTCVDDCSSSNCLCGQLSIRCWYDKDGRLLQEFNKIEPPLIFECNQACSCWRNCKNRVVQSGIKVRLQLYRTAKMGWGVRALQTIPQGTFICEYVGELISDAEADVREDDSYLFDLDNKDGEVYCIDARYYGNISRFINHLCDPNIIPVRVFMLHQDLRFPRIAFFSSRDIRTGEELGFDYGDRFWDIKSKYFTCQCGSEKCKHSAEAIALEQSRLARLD
#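 G9a (20 nM) preincubated 15 min RT with compounds, then 500 nM biotinylated H3K9 peptide and 20 uM SAM added; 2 h RT reaction. Monomethyl-H3K9 product detected by AlphaScreen with anti-H3K9me1 antibody, streptavidin donor and anti-rabbit IgG acceptor beads.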
# HP1b binding inh = HTS for Inhibitors of HP1-beta Chromodomain Interactions with Methylated Histone Tails; AID 540317, 2011; Chromobox protein homolog 1 (Homo sapiens), P83916; Potency, µM (series often up to 114 µM), without a hit: at the highest dose activity change, negative = inhibition, actives largely listed as inhibitors; AlphaScreen HP1-beta / biotin-H3K9me3 peptide binding; 390,000 tested, 0.56% active; note: nearly all actives have a fitted effect of over 70% in size
# Target sequence (P83916 whole entry, looked up): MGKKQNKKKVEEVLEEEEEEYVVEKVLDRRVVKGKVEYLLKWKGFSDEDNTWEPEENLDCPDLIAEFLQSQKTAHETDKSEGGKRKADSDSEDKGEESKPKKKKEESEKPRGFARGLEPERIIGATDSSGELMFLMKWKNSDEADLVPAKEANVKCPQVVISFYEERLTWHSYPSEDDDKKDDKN
#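 Compound inhibition of the preformed complex between 50 nM HP1-beta and 50 nM biotinylated H3K9me3 peptide was read by AlphaScreen. Buffer was PBS pH 7.4 with 0.01% Tween-20. Incubations ran 30 min at room temperature, with 10 ug/mL donor/acceptor beads.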
# Numbers without * were called inactive; u = inconclusive; x = no result shown; [ ] = remark or other dose. Calls come from the whole dose curve; as a rule, active = well fitted curve in the direction sought with a large enough effect; inconclusive = small, poorly fitted or top-dose-only effect, or another doubt; inactive = no such curve, though single readings can be large; an effect the other way counts as inactive or inconclusive. Potency is the fitted concentration of half-maximal effect.
SMILES,Sfp PPTase inh,ALOX12 inh,BAZ2B inh,JMJD2A Tudor inh,G9a inh,HP1b binding inh
CC(C)(C)c1ccc(-c2nnc(SCC(=O)O)n2N)cc1,16%,-6%,1%,-11%,45µM*,42%
CCOc1ccc2nc(SCC(=O)N3CCN(S(=O)(=O)c4ccccc4)C3C(C)C)[nH]c2c1 (stereo unspecified),x,-2%,x,x,x,x
O=C(CN1CCN(c2ccccc2F)CC1)c1ccc(O)c(O)c1,u,u,-16%,-20%,32µM*,62%
Cc1ccc(-c2nc3ncccc3o2)cc1NC(=O)CC12CC3CC(CC(C3)C1)C2,x,27%,x,x,x,x
COc1cccc(C(=O)N2CCC3(CC2)CC(N(C)Cc2ccccc2)CCO3)c1 (stereo unspecified),x,7%,x,x,x,x
O=C(O)CCCNc1cc(N2CCC3(CC2)OCCO3)c2noc3c2c1C(=O)c1ccccc1-3,-11%,x,14µM*,x,u,x
CCN1CCN(C(=O)NC2CCCCC2)CC1,-18%,u,u,28µM*,x,u
CC(=O)Nc1ccc(Nc2ccc3nonc3c2[N+](=O)[O-])cc1,4%,-15%,-36%,-18%,-28%,26%
Cc1nc(CN2C(=O)OC3(CCN(Cc4c[nH]c5ccccc45)CC3)C2(C)c2ccccc2)cs1 (stereo unspecified),x,-14%,x,x,x,x
COC(=O)c1cc(=O)n(Cc2ccco2)c(=Nc2ccccc2)s1,x,-6%,x,x,x,x
CCN(CC)S(=O)(=O)c1ccc2[nH]c(=O)cc(C(=O)N(C)Cc3ccccc3C)c2c1,x,-3%,x,x,x,x
CC(=O)NC(NC(=S)Nc1ccccc1Br)C(Cl)(Cl)Cl (stereo unspecified),-4%,u,9%,-3%,28µM*,-4%
COc1cccc(NC(=O)CCc2nnc3n(CCc4ccccc4)c(=O)c4ccccc4n23)c1,x,8%,x,x,x,x
COCCCN1C(=O)C(=O)/C(=C(/O)c2ccc(OC)cc2)C1c1ccc(O)c(OC)c1 (stereo unspecified),0%,6.3µM*,-5%,-26%,-6%[59 µM],18%
CCOC(=O)C1=CN(CC2CCCO2)C=C(C(=O)OCC)C1c1ccccc1C(F)(F)F (stereo unspecified),40µM*,-1%,47%,20%,117%[59 µM],201%
CCCC1=NN2C(=N)/C(=C\c3cc(C)n(Cc4ccccc4)c3C)C(=O)N=C2S1,-18%,-2%,-2%,-24%,5%,50%
O=C1CCCN1CCCNCC(O)c1ccccc1 (stereo unspecified),-22%,-9%,u,1µM*,-2%,u
COC(=O)c1ccc2c(=O)n(CCO)c(=S)[nH]c2c1,10%,-7%,-30%,u,u,24%
CC1CCN(c2nc3ccc(C(=O)NCCCN4CCCCC4)cc3s2)CC1,1%,u,6%,-15%,x,36%
CN1CCC(Nc2ccc3c(n2)CN(Cc2ccc(C(F)(F)F)cc2)C(=O)CO3)CC1,x,-29%[176 µM],x,x,x,x
Cc1cc(C(=O)N2C[C@@H](C)[C@@](C)(O)C2)cc(S(N)(=O)=O)c1C,x,9%,x,x,x,x
CCC(C(=O)N1CCN(C(=O)COc2ccccc2)CC1)n1cccn1 (stereo unspecified),x,-1%,x,x,x,x
Cc1ccc(Sc2ccc(CN3CCCC3)cc2[N+](=O)[O-])cc1,-4%,u,u,45µM*,u,u
CCN1C(=O)C(CC(=O)Nc2ccc(OC)cc2)N(CCCN2CCN(c3ccc(OC)cc3)CC2)C1=S (stereo unspecified),13%,-30%,32µM*,50µM*,u,-10%
O=C(O)c1cc(NN=Nc2ccc(Br)cc2)cc([N+](=O)[O-])c1,7%,u,-11%,u,32µM*,-2%
SMILES,Sfp PPTase inh,ALOX12 inh,BAZ2B inh,JMJD2A Tudor inh,G9a inh,HP1b binding inh
O=C(O)CCCc1ccc(Cl)c(Cl)c1,x,31%,x,x,x,x
CCCN1Cc2cccc(C(=O)Nc3ccc4c(c3)OCO4)c2C1=O,0%,-18%,u,-14%,11%[12.7 µM],-6%
O=C1/C(=C/c2ccco2)CCc2ccccc21,56µM*,u,40µM*,-35%,10µM*,u
COc1ccc(C(CC(=O)NCc2ccccc2)Sc2n[nH]c(-c3ccc(Cl)cc3)n2)cc1 (stereo unspecified),5%,-3%,7%,-17%,25µM*,20%
COc1ccc(S(=O)(=O)Nc2ccc(N(C)C(C)=O)cc2)cc1,9%,-4%,11%,-19%,21%[59 µM],16%
O=C1CCCC2=C1C(c1cccc(F)c1)C1=C(CCCC1=O)O2,x,4%,x,x,x,x
O=C(O)c1c[nH]c2ccccc12,x,-18%,x,x,x,x
Cc1ccc(CNC(=O)CC(C)S(=O)(=O)c2ccc3c(c2)NC(=O)CS3)o1 (stereo unspecified),25µM*,34%,-24%,-8%,x,-13%
Cn1nc(C(=O)NCC(c2ccco2)N2CCCC2)c2ccccc2c1=O (stereo unspecified),x,-15%,x,x,x,x
O=C(O)CCC(=O)Nc1sc2c(c1C(=O)Nc1cccc3ccccc13)CCCCC2,50µM*,u,u,u,22µM*,-5%
COc1ccc2[nH]c3c(=O)n(CCCCC(=O)N4CCCC4)c(=S)[nH]c3c2c1,-9%,-29%,-2%,3.5µM*,2.2µM*,24%
CCN(CC(=O)Nc1ccc(NC(C)=O)cc1)C(=O)Cc1coc2cc(C)c(C)cc12,x,-25%,6%,-15%,50µM*,21%
CC(C)Oc1ccc(/C=C(/C#N)c2nc3ccccc3[nH]2)cc1Br,x,30%,x,x,x,x
CC(O)CC(C(=O)NNc1ccccc1)C(=O)NNc1ccccc1 (stereo unspecified),15%,u,-15%,-17%,3.2µM*,51%
CCOC(=O)CSc1nnc(C2CCCCC2)n1C,11%,0%,3%,-6%,u,26%
Cc1cc(C)cc(-n2nnn(C3C/C(=N/NC(N)=S)C4OCC3O4)c2=S)c1 (stereo unspecified),56µM*,u,-22%,u,50µM*,-15%
C/C(=N/Nc1ccc([N+](=O)[O-])cc1)c1ccc(C)cc1C,15%,u,-22%,-24%,-35%,13%
CC(=O)Nc1cc(F)ccc1-c1csc(NC(=O)CCc2ccccc2)n1,x,-13%,x,x,x,x
O=S(=O)(c1ccccc1)c1nc(-c2cccs2)oc1N1CCCCC1,x,-26%,35µM*,-17%,u,-23%
Cc1nn(-c2ccccc2[N+](=O)[O-])c(C)c1[C@@H]1C=C[C@@H](NC(=O)Nc2cccc(C#N)c2)C1,x,1%,x,x,x,x
CN(CC(=O)N(C)C1CCCCCC1)c1ncnc2nc[nH]c12,x,22%,x,x,x,x
COc1ccc2[nH]c(C(=O)NCCCn3ccnc3)cc2c1,3%,x,-28%,-13%,50µM*,17%
